Source: PubChem BioAssay
NOD2-RIPK2 inh: NOD2-RIPK2 binding disruptors in cells, primary screen, fluorescence, CHO cells, BLA complementation | inhibition, % at 4.98 µM | CCF4 ratio | Receptor-interacting serine/threonine-protein kinase 2 (Homo sapiens), O43353 | AID 624267, 2012 | 360,000 compounds, 0.38% hits; in the data active means inhibition above about 21%;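 further: 0% = vehicle only and 100% = reference blocker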
TLR4 MyD88 comp: inhibitors of TLR4-MyD88 association in cells, primary screen, cell-based, HeLa CL3-4, BLA complementation, FRET ratio; HeLa CL3-4 TLR4/MyD88 BLA complementation; inhibition, % at 8.4 µM; 200,000 compounds, 0.18% hits; AID 861, 2007; in the data active means inhibition above about 25%;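 further: 0% = vehicle and 100% = reference inhibitor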
TLR9-MyD88 block: inhibitors of TLR9-MyD88 association in cells, primary screen, cell-based, CHO, BLA complementation, fluorescence | CCF4 FRET ratio | 340,000 compounds, 0.21% hits | inhibition, % at 4.98 µM | Toll-like receptor 9 (Homo sapiens) + Myeloid differentiation primary response protein …;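 active means inhibition above the mean over all tested compounds plus 3 SD, cut at about 21% in these data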;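 further: 0% = DMSO only wells and 100% = clavulanate BLA inhibitor control wells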
ABHD5 PLIN5 PPI: ABHD5-PLIN5 interaction inhibitors, primary screen, cell lysate, split luciferase complementation, luminescence. Split G. princeps luciferase complementation, 4 h. inhibition, % at 4 µM. 360,000 compounds, 0.78% hits;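 active means inhibition above the mean inhibition across every tested compound plus 3 SD, cut at about 22% in these data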;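 further: 0% = DMSO only wells and the 100% control is not disclosed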
Target sequence (Q00G26 whole entry, looked up): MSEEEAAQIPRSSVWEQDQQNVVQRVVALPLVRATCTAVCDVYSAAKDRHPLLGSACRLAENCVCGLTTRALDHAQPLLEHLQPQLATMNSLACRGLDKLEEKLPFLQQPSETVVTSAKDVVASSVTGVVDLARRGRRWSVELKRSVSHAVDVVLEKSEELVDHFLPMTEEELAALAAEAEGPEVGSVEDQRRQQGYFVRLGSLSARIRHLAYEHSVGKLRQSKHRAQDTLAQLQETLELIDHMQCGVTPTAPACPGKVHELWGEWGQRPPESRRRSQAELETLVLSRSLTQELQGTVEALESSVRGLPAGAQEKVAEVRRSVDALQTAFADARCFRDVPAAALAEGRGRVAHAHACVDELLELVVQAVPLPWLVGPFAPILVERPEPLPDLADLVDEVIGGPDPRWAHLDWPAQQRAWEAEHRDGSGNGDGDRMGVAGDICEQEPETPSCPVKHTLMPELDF
Target sequence (Q8WTS1 whole entry, looked up): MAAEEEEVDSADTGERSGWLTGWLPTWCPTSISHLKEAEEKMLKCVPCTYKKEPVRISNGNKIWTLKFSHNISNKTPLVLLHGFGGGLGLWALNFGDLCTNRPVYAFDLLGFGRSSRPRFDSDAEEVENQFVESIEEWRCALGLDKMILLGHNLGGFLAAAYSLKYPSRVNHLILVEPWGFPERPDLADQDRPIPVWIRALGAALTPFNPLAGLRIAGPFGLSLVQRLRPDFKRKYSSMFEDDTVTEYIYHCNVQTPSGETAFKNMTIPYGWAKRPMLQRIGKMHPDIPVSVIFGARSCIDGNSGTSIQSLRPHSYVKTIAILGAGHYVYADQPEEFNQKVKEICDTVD
NOD2-RIPK2 conf: NOD2-RIPK2 binding disruptors, retest, confirmation, fluorescence, CHO cells, BLA complementation, triplicate | shares compounds with NOD2-RIPK2 inh | CCF4 FRET | 1,200 compounds, 70% hits | inhibition, % at 4.98 µM;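 active means mean inhibition across replicates above a set limit taken from the earlier primary screen, cut at about 21% in these data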;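 further: 0% = DMSO-only wells and the high end = clavulanate BLA-blocked wells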
NOD2 BLA counter: counter-screen for NOD2-RIPK2 interaction inhibitors: BLA reporter; shares compounds with NOD2-RIPK2 inh; CHO BLA reporter, CCF4 FRET ratio, counterscreen; inhibition, % at 4.98 µM; 1,200 compounds, 57% hits; AID 624371;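 active means mean inhibition above the low-control mean inhibition plus three low-control SD, cut at about 11% in these data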;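 further: 0% = DMSO only wells and 100% = clavulanate high control wells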
Starred values were filed as active, the others as inactive; . = not tested or not shown; ! = not confirmed by another sample. Compounds with a hit are over-represented: about 1.2% of the library has one in this group of screens.

SMILES	NOD2-RIPK2 inh	TLR4 MyD88 comp	TLR9-MyD88 block	ABHD5 PLIN5 PPI	NOD2-RIPK2 conf	NOD2 BLA counter
O=C1C=C(c2ccccc2Oc2ccccc2)C[C@@H](c2ccc(F)cc2)C1	-3	.	9	-9	.	.
CN(C)CCCNC(=O)/C(=C\c1ccc(-c2cccc([N+](=O)[O-])c2)o1)NC(=O)c1ccccc1	-5	0	1	14	.	.
Cc1ccc(NC(=O)COC(=O)Cn2ccc(=O)[nH]c2=O)cc1C	-3	.	-5	6	.	.
COc1ccc(C(=O)N/C(=C\c2ccco2)C(=O)OCc2ccco2)cc1	-10	.	-1	4	.	.
CCOC(=O)C1(C)CCN1C(=O)c1cncc(Br)c1 (stereo not drawn)	-12	.	.	2	.	.
Cc1ccc(NC(=O)c2cnccn2)nc1	-3	.	7	4	.	.
O=C(Nc1ccc(S(=O)(=O)N2CCCCCC2)cc1)c1[nH]ncc1[N+](=O)[O-]	29*	.	26*	5	14	10
NC(=O)c1ccsc1NC(=O)CSc1nncs1	8	.	-1	-9	.	.
O=[N+]([O-])c1ccc(/C=C/C2=NN(c3ccccc3)C(c3ccco3)C2)cc1 (stereo not drawn)	4	17	11	17	.	.
Cc1cc(C(F)(F)F)c2c(N)c(C(=O)NCc3ccc(Cl)cc3)sc2n1	24*	.	.	-6	23*	21*
COC(=O)C1(C(=O)OC)C[C@H](c2ccc(OC)cc2)N(Cc2ccccc2OC)[C@@H]1c1ccccc1	-3	.	.	-9	.	.
CCOC(=O)C1(C)CCN1C(=O)/C=C/c1ccccc1 (stereo not drawn)	21*	.	.	-4	2	-1
CC1(C)ON=C(c2cccc(F)c2)NC1=O	-8	.	.	-6	.	.
Cc1ccc(C2C=C(c3ccccc3OC(F)F)Nc3ncnn32)cc1 (stereo not drawn)	30*	17	16	1	27*	31*
Cc1cccc(C)c1NC(=O)C(CCc1ccccc1)n1c(=O)c(-c2cc3ccccc3[nH]2)nc2ccccc21 (stereo not drawn)	45*	.	.	5	41*	67*
O=C(CCNS(=O)(=O)c1c(Cl)cccc1Cl)OCC(=O)c1ccccc1	67*	-4	0	-4	7	-3
c1ccc(Cn2c(SCc3cn4cccnc4n3)nnc2-c2ccco2)cc1	12	-12	9	2	.	.
COCC(=O)O[C@]1(CCN(C)CCCc2nc3ccccc3[nH]2)CCc2cc(F)ccc2[C@@H]1C(C)C	25*	.	-10	4	20	-3
CC(C)(C)OC(=O)n1cccc1/C=C1\c2ccccc2C(=O)N1c1ccccc1	41*	.	-2	8	6	5
Nc1nc2ncccn2c1-c1ccc(C(F)(F)F)cc1	25*	.	.	6	28*	34*
COc1cccc2sc(Nc3nnc(-c4ccccc4Cl)o3)nc12	5	13	-9	5	.	.
Cc1ccc(CNC(=O)Cn2ccc3cc(S(=O)(=O)N4CCCC4)ccc32)o1	1	.	-3	7	.	.
CC1CCN(C(=O)COC(=O)CSc2ccc(C(N)=O)cc2[N+](=O)[O-])CC1	-32	.	0	7	.	.
CC(CCc1ccco1)NC(=O)CCc1nnc2ccc(NCc3ccc(Cl)cc3)nn12 (stereo not drawn)	6	.	3	18	.	.
C#CCN1C=C(C(=O)OCC)C(C)N(Cc2ccccc2I)S1(=O)=O (stereo not drawn)	13	.	3	-9	.	.
SMILES	NOD2-RIPK2 inh	TLR4 MyD88 comp	TLR9-MyD88 block	ABHD5 PLIN5 PPI	NOD2-RIPK2 conf	NOD2 BLA counter
CCc1cc(SC#N)cc(C)c1NC(=O)CCl	24*	-12	7	-23	25*	-5
COc1ccc(OCCN2CCC(C(=O)NC(c3ccc(C)cc3)c3ccccn3)CC2)cc1 (stereo not drawn)	21*	.	.	0	-5	0
CCC(C)Sc1cccc(-c2nc3cnccn3c2NC2CCCCC2)c1 (stereo not drawn)	34*	.	22*	-6	28*	42*
CCCNC(=O)C1(C)CCCN(Cc2cccc(Oc3ccccc3)c2)C1 (stereo not drawn)	3	.	.	-8	.	.
O=C(OCC(=O)N1CCC(c2ccccc2)=N1)c1ccc([N+](=O)[O-])s1	-10	.	4	3	.	.
Cc1cc(SC#N)cc(C)c1NC(=O)CCl	31*	13	10	-44	28*	-1
Cn1c(=O)c2c(ncn2CC(=O)OCC(=O)Nc2ccc(F)cc2F)n(C)c1=O	0	.	-10	5	.	.
O=[N+]([O-])c1ccc(-c2cnc(SC(c3ccccc3)c3ccccc3)[nH]2)cc1	44*	9	14	-17	19	26*
O=C(Nc1ccccc1)c1cc(C2COCCN2C(=O)CCCc2ccccc2)on1 (stereo not drawn)	-14	.	.	-3	.	.
CSCC[C@@H](CO)NC(=O)[C@H]1O[C@@H](n2ccc(N)nc2=O)[C@H](O)[C@@H]1O	29*	.	.	6	-6	0
COc1ccc2c(c1)CC(C1(O)C(=O)Nc3ccccc31)C2=O (stereo not drawn)	-5	4	-2	5	.	.
O=C(NCC[C@H]1CC[C@H](NS(=O)(=O)c2ccccc2F)[C@@H](CO)O1)c1ccc(F)cc1	3	.	.	4	.	.
CCc1cccc(CC)c1N1C(=O)C2=C(SCCCS2)C1=O	40*	.	16	6	35*	38*
COc1cccc(N2CCN(c3ncnc4c3[nH]c3ccc(F)cc34)CC2C)c1 (stereo not drawn)	28*	6	3	-1	15	0
CN(CC(=O)Nc1ccccc1Cl)C(=O)COC(=O)CSc1ccc(Cl)cc1	-8	.	-6	12	.	.
COc1cc(CC(=O)NCC(C)(C)N2CCOCC2)cc(OC)c1OC	38*	.	-4	-2	-2	-1
Cc1c(C(=O)OCC(=O)c2ccc3c(c2)OCCO3)oc2ccccc12	26*	0	0	8	-3	-3
COc1ccc(-c2nc3ccc(Cl)cn3c2Cc2ccccc2)cc1OC	6	.	.	-1	.	.
COc1cccc(N2CCN(S(=O)(=O)c3c(C)[nH]c(C)c3C(=O)N3CCCC3)CC2)c1	23*	.	-5	8	1	-3
OCCCC1CCCN(Cc2cn[nH]c2-c2ccc(F)cc2F)C1 (stereo not drawn)	22*	-12	-1	-4	2	-4
CN1CCN(c2ccc(S(=O)(=O)N3CCCCC3)cc2NC(=O)/C=C/c2ccc(Cl)c([N+](=O)[O-])c2)CC1	22*	.	8	7	30*	-10
